From ChEMBL document CHEMBL3988442, “University of Dundee, Small-Polar-MMV Screening Library” (2021)

Target: T1, Aspartate--tRNA(Asp/Asn) ligase (Mycobacterium tuberculosis (strain ATCC 25618 / H37Rv)) (UniProt P9WFW3)
T1 sequence (whole entry): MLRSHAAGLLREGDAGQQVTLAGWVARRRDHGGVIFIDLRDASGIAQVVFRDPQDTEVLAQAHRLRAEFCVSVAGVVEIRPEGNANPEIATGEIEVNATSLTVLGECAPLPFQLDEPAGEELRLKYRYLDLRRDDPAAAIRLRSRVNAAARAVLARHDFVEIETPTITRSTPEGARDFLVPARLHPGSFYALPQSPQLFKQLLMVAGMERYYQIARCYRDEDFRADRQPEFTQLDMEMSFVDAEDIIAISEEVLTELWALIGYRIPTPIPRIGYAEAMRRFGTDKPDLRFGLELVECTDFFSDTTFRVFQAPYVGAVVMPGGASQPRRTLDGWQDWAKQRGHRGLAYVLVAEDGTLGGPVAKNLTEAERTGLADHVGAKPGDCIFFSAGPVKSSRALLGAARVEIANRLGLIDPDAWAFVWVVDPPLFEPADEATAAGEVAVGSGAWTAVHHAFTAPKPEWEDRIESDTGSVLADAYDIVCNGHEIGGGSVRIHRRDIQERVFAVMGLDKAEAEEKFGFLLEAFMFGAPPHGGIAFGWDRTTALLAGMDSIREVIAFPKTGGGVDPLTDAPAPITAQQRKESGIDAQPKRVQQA
Assay: Assay for Asp RNA synthetase-1 from Mycobacterium tuberculosis
Assay type: functional
Design: scale not given: in the data most compounds retested in dose-response had high values
Details: 30 µM

Compared with `Cn1cc(Cl)cc1C(=O)N1CCCN(Cc2cccs2)CC1`, `CCn1c(C(=O)N2CCN(CC(C)O)CC2)cc2ccccc21` (stereo not given) is higher in Percent Effect: -5.24% for the first, -4.64% for the second.

Compared with `Cc1cn2c(n1)CCC(NC(=O)CCn1ccnn1)C2` (stereo not given), `Cc1cn2c(n1)CCC(NC(=O)c1nc(C)ncc1Cl)C2` (stereo not given) is higher in Percent Effect: -3.77% for the first, 1.79% for the second.

Going from `O=C(c1cccnc1)N1CC[C@H](OCC2CC2)[C@@H]1Cc1cccnc1` to `CN(Cc1ccccn1)C1COC2(CCN(Cc3cccnc3)CC2)C1` (stereo not given), the Percent Effect falls from 3.76% to -2.07%.

First: COc1cccc(CCC(=O)N2CCCC(n3cc(C)cn3)C2)c1 (stereo not given)
Second: COc1cccc(CCNC(=O)CN2CCN(C)CC2C)c1 (stereo not given)
The Percent Effect of the first is lower: -3.33% for the first, 0.495% for the second.

Compared with `Cc1n[nH]c(C2CN(C(=O)CCc3ccco3)CCO2)n1` (stereo not given), `CC(=O)N(Cc1noc(C)n1)C1CCN(CCOc2ccccc2)C1` (stereo not given) is lower in Percent Effect: 7.13% for the first, 2.87% for the second.

First: Cc1nnc2n1CCN(C(=O)c1cc(C)n(-c3ccccn3)c1C)C2
Second: CCc1nnc2n1CCN(Cc1csc(-c3ccc(C)o3)n1)C2
The Percent Effect of the first is higher: 4.19% for the first, 0.544% for the second.

Going from `CSc1ccc(NS(=O)(=O)c2cnn(C)c2)cn1` to `COc1ccccc1OCC(=O)NS(=O)(=O)c1ccc(C)s1`, the Percent Effect falls from 1.57% to -0.394%.

Compared with `COCCc1noc(CN(C)C(=O)c2cccc(N3CCCC3=O)c2)n1`, `COc1ccccc1CN(C)C(=O)c1cc(CN2CCC(O)CC2)on1` is higher in Percent Effect: 3.06% for the first, 3.59% for the second.

Going from `O=C(c1ccc2[nH]ccc2c1)N1CCn2cnc(COCC3CC3)c2C1` to `CCOc1ccnc(N2CCN(C(=O)c3cc(Cl)c[nH]3)CC2)n1`, the Percent Effect falls from 7.07% to -2.48%.

Compared with `CCCOc1ccc(NC(=O)NCCC(=O)N(C)C)cc1Cl`, `CC(NC(=O)NCCCO)c1ccc2c(c1)OCCO2` (stereo not given) is lower in Percent Effect: 1.09% for the first, 0.291% for the second.

Compared with `Cc1ccc(C(=O)N(C)Cc2cc(Br)cs2)c(=O)[nH]1`, `O=C(NCCOCC(F)(F)F)c1ccc(-c2ccco2)[nH]c1=O` is lower in Percent Effect: 0.749% for the first, 0.409% for the second.

Compared with `CCn1cc(CN2CCCN(C(=O)CCc3ccncc3)CC2)cn1`, `CN(CC(=O)N1CCN(c2ncccn2)CC1)c1ccc(Cl)cn1` is lower in Percent Effect: 0.516% for the first, -2% for the second.

Going from `CNc1cc(CCNC(=O)c2cccnc2)nc(-c2ccncc2)n1` to `O=C(NCCCn1cccn1)C1(c2ccc(F)cc2)CC1`, the Percent Effect falls from -1.03% to -8.14%.

Going from `COCC1CC2(CCN(C(=O)c3cccn3C)CC2)CN1C(C)C` (stereo not given) to `COCC(=O)N1CCC2(CC1)CCN(Cc1ccccn1)C2=O`, the Percent Effect rises from -3.53% to 3.22%.

First: Cc1nc(CN2CCN(C(=O)c3sccc3C3CC3)CC2)cs1
Second: Cc1nc(CN2C(=O)C[C@@H]3[C@@H]2CCN3C(=O)C2CCOCC2)cs1
The Percent Effect of the first is lower: -4.27% for the first, -2.3% for the second.

First: Cc1cccc(NS(=O)(=O)c2cc(C(=O)O)oc2C)c1Cl
Second: CCc1ccc(S(=O)(=O)Nc2cc(OC)c(OC)cc2C(=O)O)s1
The Percent Effect of the first is lower: -1.97% for the first, 5.87% for the second.

Going from `O=C(CCCc1cn[nH]c1)N1C[C@@H](CN2CCOCC2)[C@@H](CO)C1` to `CN(C)C(=O)N1CCN(CCn2nc3ccccn3c2=O)CC1`, the Percent Effect falls from 4.17% to -3.02%.

First: CC(c1nc(C2CC2)no1)N1CCN(CCOCC(F)(F)F)CC1 (stereo not given)
Second: Cc1cccnc1C(=O)N1CCCC(c2[nH]ncc2S(C)(=O)=O)C1 (stereo not given)
The Percent Effect of the first is lower: -1.02% for the first, 3.25% for the second.

Going from `CCSCCC(=O)NS(=O)(=O)c1ccc2c(c1)OCCO2` to `CCn1nc2c(cc1=O)CN(Cc1nc3ccccc3c(=O)[nH]1)CC2`, the Percent Effect falls from -0.722% to -3.91%.

Compared with `NC(=O)c1cc(NC(=O)N2CCCCCC2)ccc1F`, `Fc1cnc(N2C[C@H]3CCC[C@@]3(COc3ccccn3)C2)nc1` is lower in Percent Effect: 1.17% for the first, 0.435% for the second.
